This is a sample that favours compounds with a hit; in the whole collection about 18% have one here.
TDP1 cell noCPT = qHTS for Inhibitors of human tyrosyl-DNA phosphodiesterase 1 (TDP1): qHTS in cells in absence of CPT; DT40 Tdp1-/- hTDP1 cells, no CPT, ATP luminescence, 48 h; Potency, µM (series often up to 46.2 µM), most hits filed as inhibitors; 15% of 420,000 active; also: nearly all actives have a fitted effect of over 55% in size
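Luminescent ATP content (CellTiter-Glo) served as the growth readout. Knockout chicken DT40 cells expressing human TDP1 were exposed to compounds without camptothecin for a minimum 48 hr at 37 °C.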
DT40 TDP1 CPT = DT40-hTDP1 cell growth loss with CPT. 12% of 420,000 active. AID 686979. chicken DT40 Tdp1-/-;hTDP1 cells + 20 nM CPT, ATP luminescence, 48 h. Potency, µM (highest dose often 46.2 µM), hits mostly inhibitors; also: nearly all actives have a fitted effect of over 55% in size
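Chicken DT40 Tdp1-/- cells stably complemented with human TDP1 were seeded at 400 cells/well in medium containing 20 nM camptothecin, exposed to pin-transferred compounds, and grown at 37 °C for at least 48 hr. Viability was read as ATP luminescence.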
PLK1 PBD inh = blocks phosphopeptide binding to human PLK1 polo-box domain. Plk1 PBD binding of FITC phosphopeptide, fluorescence polarization. Potency, µM, usual class: inhibitors. 2.8% of 360,000 active; also: series mostly up to about 57 µM; nearly all actives have a fitted effect of over 65% in size
TDP1 inh = TDP1 (human) enzyme inhibition; 0.28% of 350,000 active; Potency, µM (top dose mostly 130 µM), hits mostly inhibitors; recombinant TDP1, AlphaScreen DNA substrate cleavage; AID 485290; also: nearly all actives have a fitted effect of over 40% in size
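Steps: enzyme plus compound, 15 min RT; add biotin/phosphotyrosine-FITC oligonucleotide (15 nM final), react 5 min; add donor/acceptor beads (10 ug/ml final), 10 min; read AlphaScreen. Tdp1 at 1 nM final.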
KAT2A inh = inhibitors of human GCN5L2 histone acetyltransferase | Q92830 | GCN5L2 HAT assay, ThioGlo1 CoA-SH fluorescence | Potency, µM (highest dose often 58.9 µM), usual class: inhibitors | 0.21% of 390,000 active
Target sequence (Q92830 whole entry, looked up): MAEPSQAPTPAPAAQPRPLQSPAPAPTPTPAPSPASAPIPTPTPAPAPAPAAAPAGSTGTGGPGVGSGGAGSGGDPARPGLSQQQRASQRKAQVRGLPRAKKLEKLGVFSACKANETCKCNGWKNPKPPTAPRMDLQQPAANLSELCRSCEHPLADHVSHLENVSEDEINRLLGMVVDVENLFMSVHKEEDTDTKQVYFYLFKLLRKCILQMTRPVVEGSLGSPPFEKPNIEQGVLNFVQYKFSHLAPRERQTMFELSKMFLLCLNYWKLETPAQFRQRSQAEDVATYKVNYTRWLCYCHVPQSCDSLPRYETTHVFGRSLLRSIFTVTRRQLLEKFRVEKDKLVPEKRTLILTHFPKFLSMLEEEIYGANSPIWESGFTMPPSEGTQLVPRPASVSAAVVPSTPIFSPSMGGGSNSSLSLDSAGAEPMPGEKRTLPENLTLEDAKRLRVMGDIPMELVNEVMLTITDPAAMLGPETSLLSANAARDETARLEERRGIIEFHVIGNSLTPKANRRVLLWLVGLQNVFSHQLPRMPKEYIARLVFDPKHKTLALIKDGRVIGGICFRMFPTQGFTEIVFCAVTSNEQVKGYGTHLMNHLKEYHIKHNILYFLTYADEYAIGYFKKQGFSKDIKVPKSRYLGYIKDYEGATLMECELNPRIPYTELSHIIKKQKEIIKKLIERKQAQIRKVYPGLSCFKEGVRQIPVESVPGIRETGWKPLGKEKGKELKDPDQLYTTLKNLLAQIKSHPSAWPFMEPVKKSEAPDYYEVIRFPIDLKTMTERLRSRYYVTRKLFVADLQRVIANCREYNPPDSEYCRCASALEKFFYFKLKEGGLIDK
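Compounds, pin-transferred from DMSO stocks, meet 20nM GCN5L2 for 15 min before the reaction begins with H3(1-25) peptide (75uM) and acetyl-CoA (70uM). Thiol-reactive ThioGlo1 reports CoA release over 20 min at room temperature.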
VDR inhibitor = blocks the human vitamin D receptor. VDR-SRC2-3 peptide fluorescence polarization, 2 h. Potency, µM, hits mostly inhibitors. 0.93% of 400,000 active. AID 504847
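The screen uses fluorescence polarization to detect compounds that interfere with recruitment of the SRC2-3 coactivator peptide to VDR; plates are read after 2 h at room temperature.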
A number is an active result; 0 = inactive; ? = inconclusive; - = no result given; ! = repeats disagree; [ ] = remark or other dose. Calls follow the shape of the dose curve; as a rule, active = well fitted curve in the direction sought with a large enough effect; inconclusive = small, poorly fitted or top-dose-only effect, or another doubt; inactive = no such curve, though single readings can be large; an effect the other way counts as inactive or inconclusive.

SMILES	TDP1 cell noCPT	DT40 TDP1 CPT	PLK1 PBD inh	TDP1 inh	KAT2A inh	VDR inhibitor
Nc1nc(NCc2c(F)cccc2Cl)nn1-c1ccccc1	0	0	27µM	0	0	0
Cn1nc(C(=O)NCc2ccccc2)c2ccccc2c1=O	0	0	0	0	0	0
COc1cccc2sc(N(Cc3cccnc3)C(=O)c3ccc4c(c3)OCCO4)nc12	16µM	?	-	0	0	0
CCOc1ccc(-c2nc(N)nc(C)c2-c2ccc(Cl)cc2)c(O)c1	?	?	0	-	0	0
Cc1cccc(C)c1NC(=O)C(CCc1ccccc1)N1CCC(c2ccccc2)CC1 (stereo unspecified)	18µM	16µM	0	-	-	-
O=C(CSc1n[nH]c(=O)[nH]c1=O)NC1CC1	0	0	0	0	0	0
CC(C)(C)c1ccc(C(=O)N2CCC(C(=O)NCCC3=CCCCC3)CC2)cc1	18µM	?	0	0	0	0
COc1ccc(-c2c/c(=N\c3nc(-c4ccccc4)c(C)s3)c3ccccc3o2)cc1O	4.1µM	5.8µM	0	0	0	0
Cc1ccsc1C(=O)N(Cc1cc2cc3c(cc2nc1N1CCOCC1)CCC3)CC1CCCO1 (stereo unspecified)	0	0[9.04 µM]	-	-	-	-
Cc1ccc(-c2c[n+](CC(=O)Nc3ccc(C)cc3C)c3n2CCC3)cc1	14.6µM	?	0	0	0	0
CC1(Cc2ccccc2OC(F)(F)F)C(=O)Nc2ccc(-c3ccsc3)cc21 (stereo unspecified)	18µM	?	0	-	-	-
Cc1nn(C(C)C(=O)NCc2ccccc2F)c(=O)c2nn(-c3ccccc3)c(C)c12 (stereo unspecified)	0	0	0	0	0	0
CCNC(=S)NC1CC2CCC(C1)N2Cc1ccccc1 (stereo unspecified)	0	0	0	0	0	0
COC(=O)[C@H](CC(C)C)NC(=O)c1cc2c(cn1)[nH]c1ccccc12	?	?	3.77µM	-	0	?
O=C(c1ccco1)N1CCCN(Cc2nc(-c3cccs3)no2)CC1	0	0	0	0	0	0
CCCc1ccc(S(=O)(=O)NCc2nnc(SC)n2C)cc1	0	0	0	-	0	0
CCS(=O)(=O)c1ncc(CO)n1CCc1ccccc1	0	0	0	0	0	0
Cc1nn(-c2ccccc2)c(C)c1C(=O)OCC(=O)Nc1ccccc1C(F)(F)F	?	?	0	0	0	0
Clc1ccc(Nc2nc(-c3ccccc3)c3cc(Cl)ccc3n2)cc1	0	0	-	0[12.3 µM]	0	0
CCOC(=O)c1c(C)c(-c2ccccc2)n(CC(=O)Nc2cccc(C)c2C)c1C	14.6µM	13µM	-	0	0	0
O=C(NC(O)C(=O)c1ccccc1)c1ccccn1 (stereo unspecified)	?	23µM	0	0	0	0
O=C(Nc1ccc(F)cc1)C1CCN(c2ncnc3c2nc2n3CCCCC2)CC1	18.4µM	?	0	0	0	0
COc1ccccc1C(=O)Nc1nc2ccc(S(C)(=O)=O)cc2s1	?	?	0	0	0	0
Cn1c(C(=O)NCCc2ccccc2)cc2sc(Cl)cc21	0	0	-	0	0	0
COCCn1c(SCC(=O)c2c[nH]c3ccccc23)nc2cc(C(=O)NC(C)C)ccc2c1=O	?	?	-	0	0	0
SMILES	TDP1 cell noCPT	DT40 TDP1 CPT	PLK1 PBD inh	TDP1 inh	KAT2A inh	VDR inhibitor
O=C1c2ccccc2C(Nc2ccc3c(c2)OCO3)N1Cc1ccc2c(c1)OCO2 (stereo unspecified)	15µM	?	0	0	0	0
Cc1nn(-c2ccc(N3CCOCC3)nn2)c(C)c1CCC(=O)NCc1ccccc1	0	0	0	0	0	0
Cc1cccc(NC(=O)COC(=O)CCc2c[nH]c3ccccc23)c1	0	?	0	0	0	0
CCC(c1nnnn1C(C)(C)CC)N(CCCN1CCOCC1)Cc1cc2cccc(C)c2[nH]c1=O (stereo unspecified)	?	14.1µM	0	0	0	0
Cc1cccc(-c2cc(C(=O)Nc3cccnc3)c3ccccc3n2)c1	?	21µM	0	0	0	0
COc1ccc(-c2nn(C)c(=O)c3ccccc23)cc1NC(=O)COc1ccc(C)cc1	18µM	23µM	0	-	0	0
O=C(c1ccc2c(c1)OCCO2)N(Cc1cccnc1)c1nc2c(F)cccc2s1	?	21µM	-	0	0	0
Cc1cccc(NC(=O)CN(C)C(=O)c2ccc(N3CCCCCC3)c([N+](=O)[O-])c2)c1C	18µM	23µM	0	0	0	0
CCC(C)Sc1oc(-c2ccco2)nc1S(=O)(=O)c1ccc(C)cc1 (stereo unspecified)	?	?	-	0	0	0
COc1ccc(C(CNC(=O)COc2ccc(Cl)c(C)c2)N2CCCCC2)cc1 (stereo unspecified)	?	?	0	0	0	0
O=C(Nc1cc(Cl)cc(Cl)c1)C(c1ccccc1)N1CCCCC1 (stereo unspecified)	?	20.6µM	0	0	0	0
COc1ccc(Nc2nc3ccccc3n3c(N)nnc23)cc1	?	?	-	0	0	0
CCOc1ccccc1NC(=O)c1nc2nc(C)cc(C(F)F)n2n1	?	?	-	0	0	0
COc1ccc(Nc2ncc(C(=O)O)c3ccccc23)cc1	0	0	0	0	0	0
COc1cccc(CN(C(=O)Cc2c[nH]c3ccccc23)C(C(=O)NC2CCCCC2)c2ccc(C)o2)c1 (stereo unspecified)	16µM	16µM	0	0	0	0
Nc1nc(=O)n(C2CC(O)C(CO)O2)cc1F (stereo unspecified)	?	?	0	-	-	0
Clc1cccc(-c2nc3c4ccccc4ccn3c2CC2CCCCC2)c1	?	?	0	-	-	-
NCCNc1cccc2ccccc12	?	?	-	0	0	50.1µM
O=C(CCCCCN1C(=O)[C@@H]2Cc3ccccc3CN2C1=O)Nc1cccc(F)c1	15µM	?	0	0	0	0
S=C(NC1CCCCC1)NC1CC2CCC(C1)N2Cc1ccccc1 (stereo unspecified)	18µM	?	0	0	0	0
OCCN1CCN(Cc2cc(Cl)c3cccnc3c2O)CC1	?	?	0	0	0	0
CCOC(=O)c1cccc(NC(=O)c2ncoc2-c2ccco2)c1	0	0	-	0	0	0
O=C(Nc1ccc(Cl)c(Cl)c1)OCCNC(=O)c1ccncc1	23.1µM	?	0	0	0	0
CN(Cc1ccccc1)c1c([N+](=O)[O-])c(=O)n(C)c2ccccc12	15µM	?	0	0	0	0
O=C1C=C(Nc2ccc(F)cc2)c2ccccc2C1=O	9.2µM	7.3µM	0	0	0	0

Screening results: PubChem BioAssay, National Center for Advancing Translational Sciences (NCATS)
